HT1080-NT tox: qHTS for induction of synthetic lethality in tumor cells producing 2HG: qHTS for the HT-1080-NT fibrosarcoma cell line; HT-1080-NT fibrosarcoma viability, CellTiter-Glo ATP luminescence, 48 h; Potency, µM (titrated, usually from 46.1 µM), for inactives: at the top dose activity, negative = less viability, actives largely listed as cytotoxic; AID 686970, 2013; hit rate 1.6% among 360,000;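 also: NT is the 2HG producing partner of a matched IDH1 knockdown line; 0% = DMSO-treated cells and -100% = media-only wells without cells; nearly all actives have a fitted effect of over 55% in size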
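750 cells/well, RPMI + 5% FBS; 2 h settle, compound pin-transfer, 48 h at 37 degrees C. CellTiter-Glo 10 min RT, luminescence. Normalized to DMSO and media-only wells.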
MCF10A rereplic: A quantitative high throughput screen for small molecules that induce DNA re-replication in MCF 10a normal breast cells | MCF 10A DNA re-replication, Hoechst nuclear intensity, 48 h | Potency, µM (titrated, usually from 46.1 µM), for inactives: at the top dose activity, positive = re-replication, usual class: activators | hit rate 2.9% among 350,000; also: % of control where 0% means no effect; nearly all actives have a fitted effect of over 50% in size
SW480 rereplic: A quantitative high throughput screen for small molecules that induce DNA re-replication in SW480 colon adenocarcinoma cells; AID 624297, 2012; Potency, µM (doses to about 46.1 µM), for the others: at the top dose re-replication activation, hits mostly activators; SW480 DNA re-replication, Hoechst DNA content imaging, 48 h; hit rate 1.8% among 340,000; also: % of control where 0% means no effect; nearly all actives have a fitted effect of over 55% in size
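Treated cells incubate 48 hr (37 C, 5% CO2), are stained 40 min with Hoechst, and nuclear fluorescence is enumerated; a rise in nuclei with high DNA signal marks re-replication.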
KB-3-1 cytotox: qHTS assay for MDR1-selective chemotherapeutics: Primary screen using the parental adenocarcinoma cell KB-3-1; KB-3-1 viability, CellTiter-Glo ATP luminescence, 72 h; hit rate 1.4% among 400,000; Potency, µM (titrated, usually from 46.1 µM), actives largely listed as cytotoxic; also: % is scaled to controls: 0 for no effect and ±100 for the full control effect; nearly all actives have a fitted effect of over 60% in size
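Multi-concentration cytotoxicity screen in KB-3-1 cells grown in DMEM lacking phenol red with 10% FBS. After 72 h at 37 °C with compound, ATP-dependent luminescence was recorded.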
HT1080 IDH1KD tx: qHTS for induction of synthetic lethality in tumor cells producing 2HG: qHTS for the HT-1080-IDH1KD cell line. Potency, µM (titrated, usually from 46.1 µM), without a hit: top-dose activity, negative = toxicity, hits mostly cytotoxic. hit rate 2% among 360,000. HT-1080 IDH1 knockdown viability, ATP luminescence, 48 h;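 also: 0% = DMSO wells and -100% = cell-free medium wells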
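Knockdown cells (IDH1KD HT-1080) received compounds 2 h after plating at 750 cells/well and were kept 48 h at 37 °C in 5% FBS RPMI. A CellTiter-Glo luminescence read gave % activity for curve fitting.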
KB-V1 MDR tox: qHTS assay for MDR1-selective chemotherapeutics: Primary screen using the drug-selected MDR subline cells KB-V1; KB-V1 MDR cells viability, CellTiter-Glo, 72 h; Potency, µM (top dose mostly 46.1 µM), actives largely listed as cytotoxic; hit rate 3.4% among 400,000; AID 1347076, 2019; also: % is scaled to controls: 0 for no effect and ±100 for the full control effect; nearly all actives have a fitted effect of over 60% in size
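Potencies derive from concentration-effect curves fitted to normalized luminescence (CellTiter-Glo) of KB-V1 cells treated for 72 h at 37 degrees C in phenol-red-free DMEM containing 10% FBS.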
Numbers without * were called inactive; i = inactive; ? = inconclusive; . = no result shown; [ ] = another dose, or the depositor's remark. Hits are enriched below; roughly 7.9% of the tested compounds scored in any of these assays. Calls follow the shape of the dose curve; as a rule, active = well fitted curve in the direction sought with a large enough effect; inconclusive = small, poorly fitted or top-dose-only effect, or another doubt; inactive = no such curve, though single readings can be large; an effect the other way counts as inactive or inconclusive. Potency is read from the fitted curve at half-maximal effect.

SMILES	HT1080-NT tox	MCF10A rereplic	SW480 rereplic	KB-3-1 cytotox	HT1080 IDH1KD tx	KB-V1 MDR tox
CCOC(=O)c1ccc(N2C(=O)c3[nH]nc(-c4ccc(OC)cc4)c3C2c2ccc(C)cc2)cc1 (centres undefined)	.	.	.	?	.	18µM*
COc1ccccc1OCc1ccc(C(=O)Nc2cc(OC)c(OC)c(OC)c2)o1	-2%	?	?	i	-16%	i
CCCC1S/C(=N/N=C/c2ccc(OC)cc2)N(Cc2ccccc2)C1=O (centres undefined)	2%	?	-3%[9.22 µM]	i	-8%	i
O=C(Nc1nc(-c2cccs2)cs1)c1ccc([N+](=O)[O-])o1	?	2.9µM*	7.3µM*	6.5µM*	?	21µM*
Cn1nnc2cc(C(=O)N3CCN(c4ccccc4)CC3)ccc21	-3%	-5%	-5%	i	-2%	i
CCCOc1ccc(C(=O)CCN2CCCCC2)cc1	?	?	?	?	-15%	?
COc1cccc(NC(=O)N2CCc3nc(NCc4cccc(Oc5ccccc5)c4)ncc3C2)c1	?	.	.	8.2µM*	?	?
O=C(NCc1ccccc1)c1ccc(Cn2cc(C(F)(F)F)ccc2=O)cc1	2%	4%	-10%	i	2%	13µM*
COc1ccc(C(=O)c2ccc(Br)cc2)c2ccccc12	-1%	7.3µM*	-2%	?	3%	18µM*
O=S(=O)(NC1c2cccc3cccc(c23)C1Sc1ncccn1)c1ccc(Cl)cc1 (centres undefined)	-24%	?	6%	?	-16%	i
Clc1cccc(Cl)c1CO/N=C/c1c(-c2ccccc2)nc2n1CCS2	?	?	12%	?	-30%	13µM*
CC1CN(Cc2nc3c(c(=O)[nH]c(=O)n3C)n2CCCc2ccccc2)CC(C)O1 (centres undefined)	0%	2%	-11%	i	2%	3.3µM*
CN(Cc1ccccc1)C(=O)c1cccc(NC(=O)Cc2ccc(NC(=O)C3CCN(C(=O)CCc4ccccc4)CC3)cc2)c1	-10%	0%	4%	?	-20%	i
FC(F)(F)c1cc(CCN2CCNC[C@@H]2c2ccccc2)cc(C(F)(F)F)c1	0%	-15%	-60%	i	-12%	i
CCOc1ccccc1OCC(=O)NCc1ccco1	-17%	16µM*	13%	i	-26%	i
C/C(=N\Nc1ccc([N+](=O)[O-])cc1)c1cc2ccccc2o1	-24%	2.9µM*	24%	i	-22%	i
Cc1nc2c(sc3nc(N4CCOCC4)c4c(c32)CC(C)(C)OC4)c(-c2ccccc2)c1C(=O)O	11%	2.9µM*	21µM*	i	1%	i
O=C(CN1C(=O)/C(=C\c2ccc(F)cc2)Oc2ccccc21)N1CCN(c2ccccn2)CC1	4%	0%	-3%	i	1%	7.3µM*
O=C(NC(=S)N1CCOCC1)c1cn(-c2ccccc2)nc1-c1ccccc1	-20%	9%	-28%	i	-5%	5.8µM*
Cc1cc(NC(=O)CSc2nc(C3CCCCC3)nc3ccccc23)no1	-1%	6%	13%	?	5%[9.24 µM]	i
CNCc1sccc1C	?	-1%	-7%	i	18%	i
O=C(Nc1ccccc1N(C(=O)c1ccco1)S(=O)(=O)c1cccs1)c1ccco1	?	?	?	i	?	i
CCOC(=O)c1c(NC(=S)N2CCN(C)CC2)sc2c1CCN(C(=O)OCC)C2	21µM*	?	?	i	18µM*	i
CNC(=O)c1sc(N2N=C3/C(=C/c4ccccc4)CCCC3C2c2ccccc2)nc1C (centres undefined)	-2%	?	7.1µM*	?	?	i
CCOC(=O)c1cnc2nc(NCc3ccc(OCc4ccccc4)cc3)[nH]n2c1=O	4%	15%	-3%	i	-3%	i
SMILES	HT1080-NT tox	MCF10A rereplic	SW480 rereplic	KB-3-1 cytotox	HT1080 IDH1KD tx	KB-V1 MDR tox
CCc1nccn1CCC(=O)NC1CC(C)(C)Cc2c1cnn2-c1ccc(OC)cc1 (centres undefined)	-8%	2%	-6%	i	-2%	?
CS(=O)(=O)N(CC(=O)NCCc1ccccc1)c1cccc([N+](=O)[O-])c1	1%	0.65µM*	-34%	i	-1%	i
COc1ccc(-c2nnc3sc(-c4ccco4)nn23)cc1OC	9%	5%	-6%	?	0%	2.1µM*
COc1ccc(S(=O)(=O)NCc2ccncc2)cc1NC(=O)c1ccc(Cl)cc1	-20%	1%	-344%	i	-4%	i
Cc1cc(C)cc(C(=O)NC(=S)Nc2ccc3c(c2)OCCO3)c1	-3%	5%	-5%	i	10%	4.6µM*
O=C(Cn1cnc(S(=O)(=O)N2CCCC2)c1)Nc1cccc(Br)c1	-1%	6%	?	i	-4%	i
Cn1c(C(=O)NCCN2CCOCC2)cc2c(=O)n3ccccc3nc21	13%	?	?	i	7%	i
Cc1ccc(CSCC(=O)Nc2cc(S(=O)(=O)N3CCOCC3)ccc2OCC(F)(F)F)cc1	-6%	2%	6%	?	-6%	15µM*
CCOC(=O)c1sc(NC(=O)Nc2cccc(Cl)c2)cc1C	?	?	26%	?	?	13µM*
O=C(C1=C[C@@H](c2coc3ccccc3c2=O)C[C@@H](OCc2ccc(CO)cc2)O1)N1CCCCCCC1	10%	1.3µM*	5%[9.22 µM]	i	7%	i
Cc1oc(/N=C/c2cccc([N+](=O)[O-])c2)c(C#N)c1C	0%	4%	-7%	i	5%	i
Cc1ccc(C(=O)NC=C(Cl)Cl)cc1	19%	-16%	-8%	i	15%	i

Screening data (PubChem BioAssay)
